# Most compounds without a hit are left out; they make up all but 4.6% or so of the library.
# Marburg entry inh – inhibitors of Marburg virus binding or cell entry | Potency, µM (highest dose often 37.8 µM), for inactives: at the highest dose activity change, negative = inhibition, usual class: inhibitors | Marburg virus pseudotyped entry inhibition, cell reporter | 300,000 tested, 1.8% active; calls by dose curve; tested in HEK293 cells
# HCV inh – HCV inhibition; Huh7.5.1 HCVcc-Cre infection, luciferase reporter, 44 h; Potency, µM (highest dose often 41.8 µM), for inactives: at the top dose activity change, negative = inhibition, most hits filed as inhibitors; 340,000 tested, 3.4% active; active means well fitted inhibition curve with a large enough effect; inconclusive means small, poorly fitted or top-dose-only effect, or another doubt; inactive means no such curve, though single readings can be large or run the other way
#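 Antiviral activity was scored by luciferase reporter output from cells infected with HCVcc-Cre (~0.5 moi) in presence of compound, 44 h infection period, cells seeded 1,000/well 4 h prior.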
# VACV mCherry inh – inhibitors of vaccinia virus infection (mCherry reporter signal); Vaccinia virus mCherry reporter infection, fluorescence; Potency, µM (series often up to 36.5 µM), inactives show at the top dose activity change, negative = inhibition, actives largely listed as inhibitors; 310,000 tested, 0.63% active; calls by dose curve; tested in A549 cells; further: nearly all actives have a fitted effect of over 35% in size
# Lassa entry inh – Lassa virus entry inhibition. Lassa virus pseudotype entry inhibition, cell reporter. Potency, µM (highest dose often 37.9 µM), for inactives: at the highest dose activity change, negative = inhibition, usual class: inhibitors. 300,000 tested, 1.2% active. AID 540256; calls by dose curve; tested in HEK293 cells; further: nearly all actives have a fitted effect of over 50% in size
# Vaccinia Venus – vaccinia inhibition (Venus reporter) | AID 720580 | 330,000 tested, 0.46% active | Vaccinia virus Venus reporter expression, fluorescence | Potency, µM (series often up to 36.5 µM), for inactives: at the top dose activity change, negative = inhibition, hits mostly inhibitors; calls by dose curve; tested in A549 cells; further: nearly all actives have a fitted effect of over 30% in size
# * = called active by the depositor; i = inactive; ? = inconclusive; nt = no result given; [ ] = dose if it differs, or a comment. On the % scale 0 is the no-effect control and ±100 the full control effect; potency means the concentration at half of the fitted maximal effect.
SMILES,Marburg entry inh,HCV inh,VACV mCherry inh,Lassa entry inh,Vaccinia Venus
Cc1cc(C(=O)Nc2nc3c(s2)CCCC3)cs1,?,13µM*,nt,?,nt
CNS(=O)(=O)c1cn(CC(=O)N2CCN(c3cccc(Cl)c3)CC2)cc1S(=O)(=O)NC,nt,nt,-4%,29%[46.1 µM],-9%
COc1ccc(CCNC(=O)c2cnn(-c3nccc(-c4ccco4)n3)c2C)cc1,nt,nt,-18%,nt,-5%
Cc1cc2nc(C3CCCN(C(=S)Nc4ccccc4C)C3)[nH]c2cc1C (centres undefined),-21%,10µM*,-7%,?,-26%
COC(=O)C1=CN(C(C)C)C=C(C(=O)OC)C1c1cc(Br)c(OC)c(OC)c1,?,-4%,nt,4.1µM*,nt
CC(C)(C)c1ccc(NC(=O)COc2ccc(-n3ccnc3)cc2)cc1,?,5µM*,nt,?,?
Fc1ccccc1COc1ccc(Br)cc1CNCC1CCCO1 (centres undefined),nt,-17%,nt,nt,nt
CC(N)(C(=O)O)c1ccc(P(=O)(O)O)cc1 (centres undefined),nt,nt,-6%,nt,-9%
COc1ccc2c(c1)CC(N1CCN(C)CC1)c1cc(OC)ccc1S2 (centres undefined),4µM*,?,?,?,?
Cc1cc(C(=O)CSc2nc3ccccc3c(=O)[nH]2)c(C)n1CC1CCCO1 (centres undefined),?,11µM*,?,-25%,-7%
C=CCc1ccccc1OCCSc1nc(-c2ccccc2F)nc2cc(=O)[nH]n12,nt,nt,-15%,14%[46.1 µM],-6%
CCCS(=O)(=O)NCc1c(C)ncc2c1CCN(C(=O)c1c(F)ccc(F)c1F)C2,nt,nt,-1%,nt,7%
Cc1cc(C)cc(OCC(=O)Nc2cccc(-c3nc4ccccc4[nH]3)c2)c1,?,nt,-12%,-5%[46.1 µM],-11%
NC(=O)CC(NC(=O)Cc1ccc(Br)cc1)c1ccc(NCc2ccc(F)c(F)c2)c([N+](=O)[O-])c1 (centres undefined),nt,?,18µM*,nt,?
O=C(OCc1ccccc1)N(CCCCN(CCCNCc1ccccc1)C(=O)OCc1ccccc1)CCCNCc1ccccc1,?,10µM*,?,?,?
Oc1ccc(/C=N/Nc2ncc(Br)cn2)c(O)c1,?,?,2.5µM*,?,?
O=C(O)c1cccc(NC(=O)C23CC4CC(C2)CC(n2cnc(Cl)n2)(C4)C3)c1,?,16%,nt,17%,-9%
O=C(CSc1oc(-c2ccccc2)nc1S(=O)(=O)c1ccc(Br)cc1)c1ccccc1,-25%[46.1 µM],nt,-11%,-23%[46.1 µM],-11%
CN(C)CCCN1c2ccccc2Sc2ccc3ccccc3c21,?,?,10µM*,?,?
Cc1noc(C)c1COC(=O)c1cc2c3ccccc3n(C)c2s1,-28%,11µM*,i,?,-7%
O=C(c1ccc(COc2ccc(Cl)cc2)o1)N1CCN(Cc2ccc3c(c2)OCO3)CC1,-21%,8.9µM*,-22%,?,-19%
COC(=O)c1cccc(NC(=O)c2cc3sccc3n2C)c1,14%,14µM*,i,51%[14.3 µM],-11%
CN(C)c1ccc(CNC(=O)c2cc3cc(S(=O)(=O)N4CCCCC4)ccc3n2C)cc1,nt,nt,-19%,10µM*,-14%
CC(=O)N1CCc2cc(Br)cc(S(=O)(=O)N3CCN(c4cc(C)ccc4C)CC3)c21,21%[46.1 µM],nt,-5%,13%[46.1 µM],4%
NC(=O)C1CCCN(Cc2ccc3c(c2)CN(Cc2ccccc2)CCO3)C1 (centres undefined),nt,nt,-5%,nt,1%
SMILES,Marburg entry inh,HCV inh,VACV mCherry inh,Lassa entry inh,Vaccinia Venus
CCOc1ccc([C@H]2C[C@H](c3ccccc3)Nc3nc(N)nn32)cc1,1%,nt,nt,nt,nt
CC1=C(C(=O)Nc2ccccc2C)C(c2cccnc2)n2nc(SCc3ccccc3F)nc2N1 (centres undefined),9%[46.1 µM],nt,-6%,?,0%
Cc1ccc(S(=O)(=O)N(CCCO)CC(O)CON=C2c3ccccc3-c3ccccc32)cc1 (centres undefined),?,10µM*,-22%,?,-8%
CC1CCCN(C(=O)c2ccc(S(=O)(=O)N3CCC(c4nc5ccccc5s4)CC3)cc2)C1 (centres undefined),?,10µM*,-26%,?,-20%
COc1ccc2[nH]cc(S(=O)(=O)c3ccc(C)c(C)c3)c(=O)c2c1,3%[46.1 µM],nt,-6%,0%[46.1 µM],-18%
CCc1ccc(CN2CCc3nc(Nc4ccc5c(c4)OCCO5)ncc3C2)cc1,nt,nt,-13%,3%[46.1 µM],-17%
CN(c1ccccc1)S(=O)(=O)c1cccc(NC(=O)c2cc(=O)c3ccccc3o2)c1,13µM*,11µM*,-12%,?,-4%
Cc1ccc(OCC(=O)OCc2cc(=O)n3nc(-c4cccs4)sc3n2)cc1C,nt,nt,-14%,-2%[46.1 µM],-1%
OC1CCCN(c2c3c(nc4cc(-c5cccc(Cl)c5)nn24)CCC3)C1 (centres undefined),?,?,-22%,2%,-24%
N#Cc1cnc(SCC(=O)c2ccccc2)nc1N,10%,8%,nt,7%,nt
CCC1(C2CCN(Cc3ccc(OC)cc3)CC2)NC(=O)N(CC2COc3ccccc3O2)C1=O (centres undefined),nt,nt,-9%,nt,-5%
C=CCOc1ccc(CN(C)C(=O)CNC(=O)c2ccc(-c3ccccc3)cc2)cc1,?,11µM*,i,?,-30%
CN(C)c1ccc(/C=C/c2ccnc3cc(Cl)ccc23)cc1,nt,nt,-16%,nt,47%
Cc1ccnn1CC(=O)N1CCOc2c(cc(-c3csc4ccccc34)cc2OC2CCOC2)C1 (centres undefined),nt,nt,-7%,nt,-2%
COc1ccccc1/C=N/Nc1cc(N(C)C)nc(N(C)C)n1,-16%[46.1 µM],?,-22%,-17%,-6%
CCCc1ccc(-c2cc(C(=O)NN3CCOCC3)c3ccccc3n2)cc1,?,?,nt,3%,nt
CCc1cnc2c(c1SCCC(C)C)c(=O)n(C)c(=O)n2C,nt,nt,-10%,?,-9%
O=C(Nc1ccc(S(=O)(=O)N2CCOCC2)cc1)c1ccc(F)cc1,2%[46.1 µM],-3%,9%,-25%[46.1 µM],1%
CCc1ccccc1NC(=O)CC(C)n1nc(C)cc1C (centres undefined),nt,nt,1%,-17%[46.1 µM],-2%
Cc1cc(NC(=O)c2cc(-c3cccc(OCC(C)C)c3)nc3ccccc23)no1,nt,13µM*,nt,nt,nt
CN1CCN(CC#CCC(O)(c2ccccc2)c2ccccc2)CC1,17%,-20%,i,-1%,-9%
CCN1CC(CN(C)Cc2cn(-c3ccc(C)cc3)nc2-c2cccc(C)c2)CC1=O (centres undefined),11µM*,-12%,i,?,-17%

# Screening results (PubChem)
